Screening results as filed in PubChem BioAssay.
FBPA coupling cs: coupling enzyme interference in Giardia aldolase counter-screen; coupling enzyme system counterscreen, AmpLite Red fluorescence; activity change, negative = inhibition, % at 58.2 µM, hits read low; 0.67% of 290,000 active; AID 2472; in the data active means activity change below about -30%
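Counterscreen of the coupled detection system alone, without aldolase: glyceraldehyde-3-phosphate coupling enzymes plus AmpLite Red readout. Compounds at 57.5 uM final, 10 min RT preincubation, 20 min RT reaction, fluorescence 525/598 nm.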
Tau fluor cs: counter-screen for tau fibril formation inhibitors | Potency, µM (series often up to 57.7 µM), inactives show top-dose activity change, negative = decrease | tau K18 P301L Alexa594 fluorescence, heparin fibrillization | AID 1463 | 0.93% of 280,000 active; further: potency means the concentration at half of the fitted maximal effect; nearly all actives have a fitted effect of over 55% in size
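Human tau K18 P301L (15 uM unlabeled, 0.24 uM Alexa 594-labeled) in 100 mM sodium acetate pH 7 with 20 uM heparin, 6 hr at 37 C. ThT 30 uM added, 1 hr ambient; Alexa 594 FP and total fluorescence read at 555/632 nm.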
G9a block: blocks human histone lysine methyltransferase G9a; 8.8% of 350,000 active; G9a H3K9 monomethylation, AlphaScreen, 2 h; Potency, µM (doses to about 102 µM), for inactives: top-dose activity, negative = inhibition, actives largely listed as inhibitors; Q96KQ7; further: potency means the concentration at half of the fitted maximal effect; nearly all actives have a fitted effect of over 75% in size
Target sequence (Q96KQ7 913-1193 limits assumed): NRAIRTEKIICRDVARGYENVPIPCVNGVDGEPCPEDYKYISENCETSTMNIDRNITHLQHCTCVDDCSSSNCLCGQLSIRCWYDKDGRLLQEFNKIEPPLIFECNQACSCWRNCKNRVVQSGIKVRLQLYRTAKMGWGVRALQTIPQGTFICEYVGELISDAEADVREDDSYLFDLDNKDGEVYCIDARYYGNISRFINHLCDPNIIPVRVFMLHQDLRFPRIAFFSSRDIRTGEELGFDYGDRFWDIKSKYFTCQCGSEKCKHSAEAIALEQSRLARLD
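G9a (20 nM) preincubated 15 min RT with compounds, then 500 nM biotinylated H3K9 peptide and 20 uM SAM added; 2 h RT reaction. Monomethyl-H3K9 product detected by AlphaScreen with anti-H3K9me1 antibody, streptavidin donor and anti-rabbit IgG acceptor beads.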
Tau FP inhib: tau fibrillization inhibition (FP) | P10636 | K18 P301L tau heparin fibrillization, Alexa594 FP, 6 h | Potency, µM (highest dose often 57.7 µM), for the others: top-dose activity, negative = inhibition, hits mostly inhibitors | 0.39% of 280,000 active | AID 1468; further: potency means the concentration at half of the fitted maximal effect; nearly all actives have a fitted effect of over 55% in size
Target sequence (P10636 561-689 P618L limits assumed): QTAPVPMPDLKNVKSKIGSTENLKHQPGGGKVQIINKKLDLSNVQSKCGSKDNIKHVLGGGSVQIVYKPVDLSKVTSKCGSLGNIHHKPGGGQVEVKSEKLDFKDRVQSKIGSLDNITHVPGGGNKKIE
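Steps: dispense K18 P301L tau (15 uM plus 0.24 uM Alexa 594 tracer, final) in pH 7 sodium acetate; add compound; add heparin (20 uM final); incubate 6 hr, 37 C; add ThT (30 uM final); after 1 hr ambient, read FP.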
Tau ThT inhib: inhibitors of human tau fibril formation, thioflavin T binding; AID 1460; Potency, µM (doses to about 57.4 µM), inactives show top-dose activity, negative = inhibition, hits mostly inhibitors; 2.1% of 270,000 active; recombinant tau K18 P301L (four-repeat tau fragment), heparin-induced fibrillization, ThT fluorescence; P10636; further: potency means the concentration at half of the fitted maximal effect; nearly all actives have a fitted effect of over 55% in size
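In this qHTS, human K18 P301L tau is incubated with compound and heparin for 6 hr at 37 C, and Thioflavin T fluorescence then reports fibril load.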
Sfp inh: inhibitors of Bacillus subtilis Sfp phosphopantetheinyl transferase; Q9F4F7; Biochemical Sfp PPTase activity, qHTS; Potency, µM, without a hit: largest response in the series, negative = inhibition, hits mostly inhibitors; 3.5% of 310,000 active;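 further: the enzyme is Sfp with the accession as filed and its product quenches rhodamine fluorescence; potency means the concentration at half of the fitted maximal effect; 0% = enzyme reaction without inhibitor and -100% = no enzyme wells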
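Fluorescence-quenching assay with 15 nM Sfp, 5 uM rhodamine-CoA and 12.5 uM BHQ-2-labelled ybbR peptide in pH 7.6 Hepes/MgCl2 buffer. Enzyme was pre-incubated with compound for 15 min at room temperature. Rate was taken from the 30-min fluorescence change (525/598 nm).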
* hit, by the source's call; [ ] = remark or other dose. Shown are actives, neighbours in structure and some others; about 11% of the full set was active somewhere. Unless noted, the call rests on the fitted dose curve; in most records, active means well fitted curve in the direction sought with a large enough effect; inconclusive means small, poorly fitted or top-dose-only effect, or another doubt; inactive means no such curve, though single readings can be large; an effect the other way counts as inactive or inconclusive. Unless noted, on the % scale 0 is the no-effect control and ±100 the full control effect.

For Cc1ccccc1NC(=O)CSc1nc2ccccc2c(=O)n1CC1CCCO1 (centres undefined) the results were FBPA coupling cs 2, G9a block 8% and Sfp inh 10%.
`Cc1ccc2c(c1)[nH]c1c(=O)n(CCN3CCNCC3)cnc12` gave FBPA coupling cs 1, Tau fluor cs 2%, G9a block 45µM*, Tau FP inhib 0%, Tau ThT inhib -4% and Sfp inh 16%.
CC(=O)n1cc(C(C[N+](=O)[O-])SCCN)c2ccccc21 (centres undefined) was read as FBPA coupling cs -1, Tau fluor cs -19%, G9a block 7.9µM*, Tau FP inhib -10%, Tau ThT inhib 13µM* and Sfp inh 20µM*.
For COC(=O)C1=C(C(=O)OC)C(c2cc(Cl)ccc2O)c2sc(=O)[nH]c2S1 (centres undefined) the results were Tau fluor cs inconclusive, G9a block 7.9µM*, Tau FP inhib -13%, Tau ThT inhib 25µM* and Sfp inh 79µM*.
For S=c1[nH]nc(Cn2nnc3ccccc32)n1-c1ccccc1 the results were FBPA coupling cs 3, Tau fluor cs 7%, G9a block 32µM*, Tau FP inhib 1%, Tau ThT inhib 3% and Sfp inh 5%.
For CCOC(=O)c1cc2c(ccc3nc(C)c(C)c32)[nH]c1C the results were FBPA coupling cs -1, G9a block 5% and Sfp inh 7%.
CCC1(c2ccccc2)NC(=O)N(CC(=O)N(C)Cc2ccccc2)C1=O (centres undefined) was read as FBPA coupling cs 3, G9a block 36% and Sfp inh 4%.
For CCC(C)N(C)C1CCN(C(=S)Nc2cccc(SC)c2)CC1 (centres undefined) the results were FBPA coupling cs -12, Tau fluor cs 3%, G9a block inconclusive, Tau FP inhib -6%, Tau ThT inhib 4% and Sfp inh 56µM*.
`CC(C)Oc1ccc(CNCC2(O)CCOC(C)(C)C2)cc1` (centres undefined) gave FBPA coupling cs 1, Tau fluor cs 2%, G9a block 8.9µM*, Tau FP inhib -4%, Tau ThT inhib -1% and Sfp inh -9%.
Screening CCCCn1c(N)c(C(=S)NC(=O)CC(C)(C)C)c(=O)n(C)c1=O returned FBPA coupling cs 9, Tau fluor cs -8%, G9a block -7%, Tau FP inhib -2%, Tau ThT inhib -12% and Sfp inh 25%.
Screening Cc1csc(NC(=O)C2CCCCC2C(=O)O)n1 (centres undefined) returned FBPA coupling cs 4, Tau fluor cs 4%, G9a block 8%[59 µM], Tau FP inhib -2%, Tau ThT inhib -1% and Sfp inh 13%.
For Cn1cccc1Cc1nnc(SCC(=O)N2CCc3ccccc32)n1-c1ccc(F)cc1 the results were FBPA coupling cs 0, Tau fluor cs -7%, G9a block -7%, Tau FP inhib -5%, Tau ThT inhib -11% and Sfp inh -4%.
Screening Cc1nc(-c2ccc(S(=O)(=O)Nc3ccc(C#N)cc3)cc2)co1 returned Tau fluor cs -7%, G9a block 4%[59 µM], Tau FP inhib 2% and Tau ThT inhib 2%.
`Cc1ccc([N+](=O)[O-])cc1N/C=C/C(=O)c1ccco1` gave FBPA coupling cs -5, Tau fluor cs -10%, G9a block inconclusive, Tau FP inhib -5%, Tau ThT inhib inconclusive and Sfp inh -18%.
CC1=NOC(=O)/C1=C\c1ccc(-c2cc(Cl)ccc2Cl)o1 was read as FBPA coupling cs -3, Tau fluor cs -29%, G9a block inconclusive, Tau FP inhib -1%, Tau ThT inhib inconclusive and Sfp inh 18µM*.
For O=C1CC(c2ccccc2)=NN1c1nc(-c2ccccc2)cs1 the results were FBPA coupling cs 5, Tau fluor cs inconclusive, G9a block -48%, Tau FP inhib inconclusive, Tau ThT inhib 10µM* and Sfp inh 5%.
O=C(CCl)Nc1cccc(S(=O)(=O)N2CCCCCC2)c1 was read as FBPA coupling cs 2, Tau fluor cs -14%, G9a block 50µM*, Tau FP inhib 2%, Tau ThT inhib -7% and Sfp inh 20%.
CCc1nnc(NC(=O)C(c2ccccc2)c2ccccc2)s1 was read as FBPA coupling cs 3, G9a block 22% and Sfp inh 13%.
`COc1cccc(CNC23CC4CC(CC(C4)C2)C3)c1OCc1ccccc1` gave FBPA coupling cs 4, Tau fluor cs 6%, G9a block -31%, Tau FP inhib 0%, Tau ThT inhib 2% and Sfp inh -10%.
COc1ccc(NS(=O)(=O)c2cccc(-c3n[nH]c(=S)n3Cc3ccccc3)c2)cc1 was read as FBPA coupling cs 7, Tau fluor cs -23%, G9a block 7.1µM*, Tau FP inhib inconclusive, Tau ThT inhib -9% and Sfp inh -14%.
Cc1ccnc(SCC(=O)N2CCN(C(c3ccccc3)c3ccccc3)CC2)n1 was read as FBPA coupling cs 0, Tau fluor cs -18%, G9a block 45µM*, Tau FP inhib -7%, Tau ThT inhib inconclusive and Sfp inh -7%.
Screening CCOC(=O)c1cc2c(nc1C)-c1cc(Cl)cc(Cl)c1OC2O (centres undefined) returned FBPA coupling cs -2, Tau fluor cs -1%, G9a block 15%, Tau FP inhib 1%, Tau ThT inhib -17% and Sfp inh 9%.
`CC(=O)Nc1c(O)c2ccccc2[nH]c1=O` gave FBPA coupling cs -1, Tau fluor cs -12%, G9a block 50µM*, Tau FP inhib inconclusive, Tau ThT inhib -17% and Sfp inh 18µM*.
`Cn1cc(/C=C2\SC(=O)NC2=S)c2ccccc21` gave FBPA coupling cs -3, Tau fluor cs inconclusive, Tau FP inhib inconclusive, Tau ThT inhib 2µM* and Sfp inh 32µM*.
For O=C(Nc1cccs1)NC1CCCC1 the results were FBPA coupling cs 2, Tau fluor cs -28%, G9a block 32µM*, Tau FP inhib inconclusive, Tau ThT inhib inconclusive and Sfp inh -7%.
CCCCn1c(N)c(N(CC(C)C)C(=O)Cn2c(=O)oc3ccccc32)c(=O)[nH]c1=O was read as G9a block -27%.
Screening O=C(NC1CC(=O)N(c2ccc(Cl)cc2)C1)c1cc2ccccc2o1 (centres undefined) returned Tau fluor cs -5%, G9a block 3%[59 µM], Tau FP inhib inconclusive and Tau ThT inhib -8%.
